Records with an inconclusive call do not appear. The source made the active and inactive calls. The call rests on the fitted dose curve; in most records, active means well fitted inhibition curve with a large enough effect; inconclusive means small, poorly fitted or top-dose-only effect; inactive means flat fitted curve, though single readings scatter.

What all share (test): qHTS profiling for inhibitors of Plasmodium falciparum proliferation (AID 504749); further: nearly all actives have a fitted effect of over 60% in size
Settings in all cases: P. falciparum in erythrocytes, SYBR Green DNA, 72 h; series mostly up to 28.7 µM
For orientation: Quantitative high-throughput screening tests each substance at several concentrations.

Assay [1] relates to CP238. The essentials: (§1)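 In a 72 h erythrocytic culture (37 C, humidified, 5% CO2) at 2.5% hematocrit and 0.3% starting parasitemia, compounds were tested; SYBR Green I in detergent lysis buffer stained parasite DNA overnight.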
For assay [2], the system named is CP247. Put shortly:
as §1

For assay [3], the system named is CP250. Put shortly:
as §1

Assay [4] relates to CP252. The essentials:
as §1

Assay [5] concerns CP256. Put shortly:
as §1

The test system of assay [6] is CP260. The essentials:
as §1

Assay [7] deals with CP262. Put shortly: as §1
For assay [8], the system named is CP266. The essentials: as §1
Assay [9] concerns CP268. Put shortly: as §1
The test system of assay [10] is CP269. Put shortly:
as §1

For assay [11], the system named is CP286. The essentials: as §1
Assay [12] deals with CP291. Put shortly:
as §1

Assay [13] relates to CP297. The essentials: as §1
The test system of assay [14] is CP305. Put shortly: as §1
The test system of assay [15] is CP315. Put shortly: as §1
Assay [16] deals with CP325. The essentials: as §1
Assay [17] deals with CP329. Put shortly: as §1
The subject of assay [18] is CP335. The essentials:
as §1

The test system of assay [19] is DFO2036. Put shortly: as §1
Assay [20] has as its system CP265. The essentials: as §1
Potency means the concentration at half of the fitted maximal effect.

`NC(=NCCCCCCN=C(N)/N=C(\N)Nc1ccc(Cl)cc1)/N=C(\N)Nc1ccc(Cl)cc1`: the Potency in [1] was 2.24 µM (active); in [2], 2.24 µM (active); in assay [3], 2.24 µM (active); in assay [4], 2 µM (active); in [5], 1.41 µM (active); in assay [6], 1 µM (active). For the same compound, the Potency was 1.51 µM (active) in assay [7]; 3.79 µM (active) in [8]; 1.51 µM (active) in assay [9]; 1.2 µM (active) in [10]; 0.398 µM (active) in [11]; 1.35 µM (active) in [12]. The Potency in assay [13] was 2.13 µM (active); in assay [14] it was 1.2 µM (active); in [15], 1.07 µM (active); in assay [16], 1.9 µM (active); in assay [17], 1.69 µM (active); in assay [18] it was 1.69 µM (active). Besides, in assay [19], the Potency is 1.78 µM (active).
As for `COc1ccc(CCN2CCC(Nc3nc4ccccc4n3Cc3ccc(F)cc3)CC2)cc1`, the Potency in [1] is 3.55 µM (active); in assay [2] it was 3.98 µM (active); in assay [3] it was 2.24 µM (active); in [4], 3.16 µM (active); in assay [5], 3.55 µM (active); in assay [6], 1 µM (active). The Potency in assay [20] is 3.98 µM (active); in assay [9], 4.78 µM (active); in [10] it was 4.78 µM (active); in assay [11], 2.51 µM (active); in assay [12], 4.26 µM (active); in [13], 5.36 µM (active). Also, the Potency in assay [14] is 4.26 µM (active); in assay [15], 12 µM (active); in [16], 4.26 µM (active); in assay [17] it was 9.53 µM (active); in assay [18], 3.79 µM (active); in assay [19] it was 3.55 µM (active).
For `COc1c(C)c2c(c(O)c1C/C=C(\C)CCC(=O)O)C(=O)OC2`, the Potency in [1] is 3.16 µM (active); in [3], 3.16 µM (active); in assay [4], 2.51 µM (active); in assay [5], 3.16 µM (active); in assay [6], 3.16 µM (active); in assay [20] it was 3.16 µM (active). For the same compound, the Potency in assay [10] is 5.1 µM (active); in assay [11] it was 3.16 µM (active); in [12], 4.05 µM (active); in assay [13], 5.1 µM (active); in [14], 4.05 µM (active); in assay [17], 6.42 µM (active). For the same compound, the Potency is 3.22 µM (active) in [18] and 2.51 µM (active) in assay [19].
For the compound `CCOc1ccc(Cc2nccc3cc(OCC)c(OCC)cc23)cc1OCC`, the Potency entry in [1], in assay [2], in assay [3], in assay [4], in assay [6] and in assay [7] was “inactive” in each case. Moreover, the Potency result in assay [20], in assay [8], in [9], in [10], in [11] and in assay [13] was “inactive” throughout. Moreover, the Potency entry in assay [14], in [15], in assay [16] and in assay [19] was “inactive” throughout.
Turning to `COc1cccc2c1C(=O)c1c(O)c3c(c(O)c1C2=O)C[C@@](O)(C(C)=O)C[C@@H]3O[C@H]1C[C@H](N)[C@H](O)[C@H](C)O1`, the Potency in [1] is 3.98 µM (active); in [2], 1.41 µM (active); in [3], 1 µM (active); in assay [4], 1.12 µM (active); in assay [5], 1 µM (active); in assay [6], 1.12 µM (active). Further, the Potency is 2 µM (active) in assay [20]; 8.49 µM (active) in assay [8]; 6.01 µM (active) in assay [9]; 4.78 µM (active) in [10]; 2 µM (active) in assay [11]; 5.36 µM (active) in assay [12]. The Potency in assay [13] was 7.57 µM (active); in assay [14], 4.78 µM (active); in assay [15] it was 7.57 µM (active); in assay [16], 8.49 µM (active); in assay [17], 6.01 µM (active); in assay [18] it was 4.78 µM (active). Besides, the Potency in assay [19] is 4.47 µM (active).
Turning to `CN(C)/N=N/c1nc[nH]c1C(N)=O`, the Potency entry in [1], in assay [2], in assay [3], in assay [4], in assay [6] and in assay [7] was “inactive” throughout. In addition, the Potency entry in [20], in assay [8], in assay [9], in assay [10], in [11] and in [12] was “inactive” each time. Besides, the Potency entry in assay [13], in assay [14], in assay [15], in assay [16], in assay [17] and in [19] was “inactive” throughout.
As for `CN1CCC[C@@H]1c1cccnc1`, the Potency entry in [1], in assay [2], in assay [3], in assay [4], in assay [5] and in assay [6] was “inactive” in each case. Moreover, the Potency result in assay [20], in [8], in assay [9], in [10], in assay [11] and in assay [12] was “inactive” each time. Moreover, the Potency result in assay [13], in assay [14], in [15], in assay [16], in assay [17] and in [18] was “inactive” each time. Also, in assay [19], the Potency entry is “inactive”.
Turning to `CN1CCN(C(c2ccccc2)c2ccccc2)CC1`, the Potency entry in assay [1], in assay [2], in [3], in [4], in assay [5] and in assay [6] was “inactive” each time. The Potency result in assay [7], in assay [8], in [9], in assay [11], in [13] and in assay [14] was “inactive” each time. In addition, the Potency result in [15] and in [19] was “inactive” throughout.
On to `CC(=O)Oc1ccc(C(=C2CCCCC2)c2ccc(OC(C)=O)cc2)cc1`, for which the Potency result in [1], in assay [2], in [3], in assay [4], in assay [5] and in assay [7] was “inactive” each time. Besides, the Potency entry in assay [20], in [8], in [9], in assay [10], in [11] and in assay [12] was “inactive” throughout. The Potency entry in assay [13], in assay [14], in assay [15], in assay [16], in [17] and in assay [18] was “inactive” throughout. In addition, the Potency entry in assay [19] was “inactive”.
For the compound `Oc1c(I)cc(Cl)c2cccnc12`, the Potency is 11.2 µM (active) in [1]; 12.6 µM (active) in [2]; 5.01 µM (active) in [3]; 11.2 µM (active) in [4]; 2.51 µM (active) in [5]. Besides, the Potency result in [8], in [9], in assay [10], in [11], in assay [13] and in assay [14] was “inactive” in each case. Besides, the Potency result in [15], in assay [16], in assay [17] and in assay [18] was “inactive” each time.
Consider `CC(C)N=C(N)/N=C(\N)Nc1ccc(Cl)cc1`, for which the Potency entry in [1], in assay [8] and in assay [9] was “inactive” throughout. Also, the Potency in [5] was 0.708 µM (active); in assay [7] it was 2.28 µM (active).
Regarding `Oc1ccc(Cl)c2cccnc12`, the Potency entry in assay [1], in assay [2], in [3], in assay [4], in assay [5] and in assay [20] was “inactive” throughout. Besides, the Potency entry in assay [8], in [9], in [10], in assay [12], in assay [13] and in assay [14] was “inactive” in each case. Further, the Potency entry in [15], in assay [16], in assay [17] and in assay [19] was “inactive” in each case.
With `CC(C)(C)CC(C)(C)c1ccc(O)c(Cc2ccc(Cl)cc2Cl)c1`, the Potency in assay [1] was 1.41 µM (active); in [2] it was 3.16 µM (active); in assay [3], 3.16 µM (active); in assay [4], 1 µM (active); in assay [5] it was 3.55 µM (active); in assay [6], 2 µM (active). Moreover, the Potency in assay [20] is 3.16 µM (active); in assay [8] it was 4.78 µM (active); in [9], 0.757 µM (active); in [10] it was 1.51 µM (active); in [11], 2.51 µM (active); in assay [12] it was 3.38 µM (active). Moreover, the Potency in [13] is 1.69 µM (active); in assay [15], 3.79 µM (active); in assay [16], 3.79 µM (active); in assay [17], 4.78 µM (active); in [18] it was 1.51 µM (active); in assay [19], 2 µM (active).
For `CC(=O)c1ccc2c(c1)N(CCCN1CCC(CCO)CC1)c1ccccc1S2`, the Potency entry in assay [1], in assay [2], in [3], in [4], in [5] and in assay [7] was “inactive” in each case. Further, the Potency result in [20], in [8], in assay [9], in [10], in [12] and in assay [13] was “inactive” each time. For the same compound, the Potency entry in assay [14], in assay [15], in assay [16], in [17] and in assay [19] was “inactive” each time.
As for `CCCCOc1cc(C(=O)NCCN(CC)CC)c2ccccc2n1`, the Potency result in assay [1], in assay [2], in assay [3], in assay [4], in [5] and in [6] was “inactive” each time. Further, the Potency entry in assay [20], in assay [9], in assay [10], in assay [11], in assay [12] and in assay [13] was “inactive” each time. In addition, the Potency result in [14], in assay [15], in [16], in assay [17], in [18] and in [19] was “inactive” throughout.
Take `COCc1c(C(C)C)nc(C(C)C)c(/C=C/[C@@H](O)C[C@@H](O)CC(=O)O)c1-c1ccc(F)cc1`: the Potency result in assay [1], in [3], in assay [4], in assay [5], in [6] and in assay [7] was “inactive” in each case. Also, the Potency entry in assay [20], in assay [8], in [9], in [10], in assay [11] and in assay [12] was “inactive” each time. Further, the Potency entry in [13], in [14], in [15], in assay [16], in assay [17] and in assay [18] was “inactive” throughout. Also, the Potency entry in assay [19] was “inactive”.
With `CCN1CCC[C@H]1CNC(=O)c1c(OC)ccc(Br)c1OC`, the Potency entry in [1], in assay [3], in assay [4], in assay [5], in [6] and in assay [7] was “inactive” each time. Also, the Potency entry in [20], in [8], in [9], in assay [10], in assay [11] and in [12] was “inactive” throughout. Moreover, the Potency result in assay [14], in [15], in [16], in assay [17], in [18] and in assay [19] was “inactive” throughout.
Regarding `Cc1ccc(C(=O)C(C)CN2CCCCC2)cc1` (centres undefined), the Potency result in [1], in assay [2], in assay [3], in assay [4], in [5] and in assay [7] was “inactive” throughout. Also, the Potency result in assay [8], in assay [9], in [11], in assay [12], in [13] and in [14] was “inactive” in each case. The Potency entry in [15], in assay [16], in assay [17] and in assay [19] was “inactive” each time. In addition, the Potency in [20] was 10 µM (active).

The record behind these values is PubChem BioAssay (NCATS).
